The supplement of paper PMC8728848
The sample as a whole holds a higher share of the strongest signals than the screen did.

Legend:
Assay in all cases: glycan array binding signal (z-score within array); higher = stronger binding
Conditions in all cases: glycan notation: IUPAC condensed, linker removed
[1] = molecular target: Fuc(a1-2)Gal(b1-4)[Fuc(a1-3)]GlcNAc(b1-3)[Neu5Ac(a2-6)Gal(b1-4)GlcNAc(b1-6)]Gal(b1-4)Glc
Outline: (§1)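 Columns mapping to the same glycan were averaged after glycan names were converted to IUPAC-condensed notation. The data come from 3228 arrays in the Consortium for Functional Glycomics database, limited to those with an available protein sequence. Binding is reported as a within-array Z-score averaged across arrays of one protein sequence and across linkers.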

Fuc(a1-2)[Gal(a1-3)]Gal = molecular target: Fuc(a1-2)[Gal(a1-3)]Gal
Outline: as §1

[2] = molecular target: Fuc(a1-2)[GalNAc(a1-3)]Gal(b1-4)GlcNAc(b1-2)Man(a1-3)[Fuc(a1-2)[GalNAc(a1-3)]Gal(b1-4)GlcNAc(b1-2)Man(a1-6)]Man(b1-4)GlcNAc(b1-4)[Fuc(a1-6)]GlcNAc
Outline: as §1

[3] = molecular target: Fuc(a1-2)[GalNAc(a1-3)]Gal(b1-4)GlcNAc(b1-3)Gal(b1-4)GlcNAc(b1-3)Gal(b1-4)GlcNAc
Outline: as §1

[4] = molecular target: Fuc(a1-2)[GalNAc(a1-3)]Gal(b1-4)[Fuc(a1-3)]GlcNAc(b1-3)GalNAc
Outline: as §1

Fuc(b1-3)GlcNAc = molecular target: Fuc(b1-3)GlcNAc
Outline: as §1

[5] = molecular target: Gal(a1-3)Gal(b1-4)GlcNAc(b1-3)GalNAc
Outline: as §1

Gal(a1-6)Glc = molecular target: Gal(a1-6)Glc
Outline: as §1

[6] = molecular target: Gal(b1-3)GlcNAc(b1-2)[Gal(b1-3)GlcNAc(b1-6)]Man(a1-6)[Gal(b1-3)GlcNAc(b1-2)Man(a1-3)]Man(b1-4)GlcNAc(b1-4)GlcNAc
Outline: as §1

[7] = molecular target: Gal(b1-3)GlcNAc(b1-3)Gal(b1-3)GlcNAc
Outline: as §1

[8] = molecular target: Gal(b1-3)[Fuc(a1-4)]GlcNAc
Outline: as §1

[9] = molecular target: Gal(b1-3)[Fuc(a1-4)]GlcNAc(b1-3)Gal(b1-3)[Fuc(a1-4)]GlcNAc
Outline: as §1

[10] = molecular target: Gal(b1-3)[GlcNAc(b1-6)]GalNAc
Outline: as §1

Gal(b1-4)GlcNAc = molecular target: Gal(b1-4)GlcNAc
Outline: as §1

[11] = molecular target: Gal(b1-4)GlcNAc(b1-2)Man(a1-3)Man(b1-4)GlcNAc(b1-4)GlcNAc
Outline: as §1

[12] = molecular target: Gal(b1-4)GlcNAc(b1-2)[Gal(b1-4)GlcNAc(b1-6)]Man(a1-6)[GlcNAc(b1-4)][Gal(b1-4)GlcNAc(b1-2)Man(a1-3)]Man(b1-4)GlcNAc(b1-4)GlcNAc
Outline: as §1

[13] = molecular target: Gal(b1-4)GlcNAc(b1-3)[Fuc(a1-3)GlcNAc(b1-6)]Gal(b1-4)Glc
Outline: as §1

[14] = molecular target: Gal(b1-4)GlcNAc(b1-3)[GlcNAc(b1-6)]Gal(b1-4)GlcNAc
Outline: as §1

Gal3S6S(b1-4)GlcNAc = molecular target: Gal3S6S(b1-4)GlcNAc
Outline: as §1

Gal4S(b1-4)GlcNAc = molecular target: Gal4S(b1-4)GlcNAc
Outline: as §1

Gal4S6S(b1-4)GlcNAc = molecular target: Gal4S6S(b1-4)GlcNAc
Outline: as §1

Gal6S(b1-3)GlcNAc6S = molecular target: Gal6S(b1-3)GlcNAc6S
Outline: as §1

[15] = molecular target: GalNAc(a1-3)GalNAc(a1-3)Gal(a1-4)Gal(b1-4)GlcNAc
Outline: as §1

[16] = molecular target: GalNAc(b1-3)Gal(a1-6)Gal(b1-4)Glc
Outline: as §1

[17] = molecular target: GalNAc(b1-4)GlcNAc(b1-2)Man(a1-3)[GalNAc(b1-4)GlcNAc(b1-2)Man(a1-6)]Man(b1-4)GlcNAc(b1-4)GlcNAc
Outline: as §1

GalNAc6S(b1-4)GlcNAc = molecular target: GalNAc6S(b1-4)GlcNAc
Outline: as §1

[18] = molecular target: Glc(a1-4)Glc(a1-4)Glc(a1-4)Glc
Outline: as §1

[19] = molecular target: GlcNAc(a1-3)Gal(b1-4)GlcNAc
Outline: as §1

[20] = molecular target: GlcNAc(a1-4)Gal(b1-3)GlcNAc
Outline: as §1

[21] = molecular target: GlcNAc(a1-4)Gal(b1-4)GlcNAc
Outline: as §1

[22] = molecular target: GlcNAc(a1-4)Gal(b1-4)GlcNAc(b1-3)Gal(b1-4)GlcNAc(b1-3)Gal(b1-4)GlcNAc
Outline: as §1

[23] = molecular target: GlcNAc(b1-2)Man(a1-3)[GlcNAc(b1-4)][GlcNAc(b1-2)Man(a1-6)]Man(b1-4)GlcNAc(b1-4)[Fuc(a1-6)]GlcNAc
Outline: as §1

[24] = molecular target: GlcNAc(b1-2)[GlcNAc(b1-4)]Man(a1-3)[GlcNAc(b1-4)][GlcNAc(b1-2)Man(a1-6)]Man(b1-4)GlcNAc(b1-4)GlcNAc
Outline: as §1

[25] = molecular target: GlcNAc(b1-3)Gal(b1-4)GlcNAc(b1-2)[GlcNAc(b1-3)Gal(b1-4)GlcNAc(b1-6)]Man(a1-6)[GlcNAc(b1-3)Gal(b1-4)GlcNAc(b1-2)Man(a1-3)]Man(b1-4)GlcNAc(b1-4)GlcNAc
Outline: as §1

GlcNAc(b1-3)Man = molecular target: GlcNAc(b1-3)Man
Outline: as §1

[26] = molecular target: GlcNAc(b1-4)GlcNAc(b1-4)GlcNAc(b1-4)GlcNAc(b1-4)GlcNAc(b1-4)GlcNAc
Outline: as §1

[27] = molecular target: GlcNAc(b1-6)Gal(b1-4)GlcNAc
Outline: as §1

[28] = molecular target: Man(a1-3)[Man(a1-6)]Man(b1-4)GlcNAc(b1-4)GlcNAc
Outline: as §1

[29] = molecular target: Neu5Ac(a2-3)Gal(b1-3)[Fuc(a1-4)]GlcNAc(b1-3)Gal(b1-3)[Fuc(a1-4)]GlcNAc
Outline: as §1

[30] = molecular target: Neu5Ac(a2-3)Gal(b1-4)GlcNAc(b1-2)Man(a1-3)[Neu5Ac(a2-3)Gal(b1-4)GlcNAc(b1-2)Man(a1-6)]Man(b1-4)GlcNAc(b1-4)[Fuc(a1-6)]GlcNAc
Outline: as §1

[31] = molecular target: Neu5Ac(a2-3)Gal(b1-4)GlcNAc(b1-3)Gal(b1-3)GlcNAc
Outline: as §1

[32] = molecular target: Neu5Ac(a2-3)Gal(b1-4)GlcNAc(b1-3)GalNAc
Outline: as §1

[33] = molecular target: Neu5Ac(a2-3)Gal(b1-4)GlcNAc(b1-6)GalNAc
Outline: as §1

[34] = molecular target: Neu5Ac(a2-3)Gal(b1-4)[Fuc(a1-3)]GlcNAc(b1-3)GalNAc
Outline: as §1

[35] = molecular target: Neu5Ac(a2-3)Gal6S(b1-4)GlcNAc
Outline: as §1

[36] = molecular target: Neu5Ac(a2-6)Gal(b1-4)GlcNAc(b1-2)Man(a1-3)[GlcNAc(b1-2)Man(a1-6)]Man(b1-4)GlcNAc(b1-4)GlcNAc
Outline: as §1

[37] = molecular target: Neu5Ac(a2-6)Gal(b1-4)GlcNAc(b1-2)Man(a1-6)[Man(a1-3)]Man(b1-4)GlcNAc(b1-4)GlcNAc
Outline: as §1

[38] = molecular target: Neu5Ac(a2-6)Gal(b1-4)GlcNAc(b1-3)Gal(b1-4)GlcNAc(b1-3)GalNAc
Outline: as §1

[39] = molecular target: Neu5Ac(a2-6)Gal(b1-4)GlcNAc(b1-3)Gal(b1-4)[Fuc(a1-3)]GlcNAc(b1-3)Gal(b1-4)[Fuc(a1-3)]GlcNAc
Outline: as §1

Neu5Ac(a2-6)GalNAc = molecular target: Neu5Ac(a2-6)GalNAc
Outline: as §1

[40] = molecular target: Neu5Ac(a2-6)GalNAc(b1-4)GlcNAc
Outline: as §1

[41] = molecular target: Neu5Ac(a2-8)Neu5Ac(a2-8)Neu5Ac(a2-3)[Gal(b1-3)GalNAc(b1-4)]Gal(b1-4)Glc
Outline: as §1

[42] = molecular target: Neu5Ac(a2-8)Neu5Ac(a2-8)Neu5Ac(a2-8)Neu5Ac(a2-3)[GalNAc(b1-4)]Gal(b1-4)Glc
Outline: as §1

Neu5Gc(a2-6)GalNAc = molecular target: Neu5Gc(a2-6)GalNAc
Outline: as §1

B1: Clrb (Mus musculus) (protein)
chain: ITGATKTEQIPVNKTYAACPQNWIGVENKCFYFSEYPSNWTFAQAFCMAQEAQLARFDNQDELNFLMRYKANFDSWIGLHRESSEHPWKWTDNTEYNNTIPIRGEERFAYLNNNGISSTRIYSLRMWICSKLNSYSLHCQTPFFPSGTKHHHHHHHHG
glycan array binding signal (z-score) [1]: -0.359
glycan array binding signal (z-score) (Fuc(a1-2)[Gal(a1-3)]Gal): -0.293
glycan array binding signal (z-score) [2]: -0.417
glycan array binding signal (z-score) [3]: -0.215
glycan array binding signal (z-score) [4]: -0.299
glycan array binding signal (z-score) (Fuc(b1-3)GlcNAc): -0.294
glycan array binding signal (z-score) [5]: -0.505
glycan array binding signal (z-score) (Gal(a1-6)Glc): -0.176
glycan array binding signal (z-score) [6]: -0.249
glycan array binding signal (z-score) [7]: -0.431
glycan array binding signal (z-score) [8]: -0.303
glycan array binding signal (z-score) [9]: -0.404
glycan array binding signal (z-score) [10]: -0.186
glycan array binding signal (z-score) (Gal(b1-4)GlcNAc): -0.146
glycan array binding signal (z-score) [11]: -0.355
glycan array binding signal (z-score) [12]: -0.157
glycan array binding signal (z-score) [13]: -0.386
glycan array binding signal (z-score) [14]: 5.13
glycan array binding signal (z-score) (Gal3S6S(b1-4)GlcNAc): -0.099
glycan array binding signal (z-score) (Gal4S(b1-4)GlcNAc): -0.31
glycan array binding signal (z-score) (Gal4S6S(b1-4)GlcNAc): -0.101
glycan array binding signal (z-score) (Gal6S(b1-3)GlcNAc6S): -0.357
glycan array binding signal (z-score) [15]: -0.541
glycan array binding signal (z-score) [16]: -0.023
glycan array binding signal (z-score) [17]: 4.64
glycan array binding signal (z-score) (GalNAc6S(b1-4)GlcNAc): 4.38
glycan array binding signal (z-score) [18]: -0.498
glycan array binding signal (z-score) [19]: 5.77
glycan array binding signal (z-score) [20]: 3.81
glycan array binding signal (z-score) [21]: 4.2
glycan array binding signal (z-score) [22]: 5.29
glycan array binding signal (z-score) [23]: 4.51
glycan array binding signal (z-score) [24]: 4.02
glycan array binding signal (z-score) [25]: 0.54
glycan array binding signal (z-score) (GlcNAc(b1-3)Man): -0.377
glycan array binding signal (z-score) [26]: 7.67
glycan array binding signal (z-score) [27]: 1.87
glycan array binding signal (z-score) [28]: -0.297
glycan array binding signal (z-score) [29]: -0.359
glycan array binding signal (z-score) [30]: -0.226
glycan array binding signal (z-score) [31]: -0.383
glycan array binding signal (z-score) [32]: -0.44
glycan array binding signal (z-score) [33]: -0.392
glycan array binding signal (z-score) [34]: -0.205
glycan array binding signal (z-score) [35]: -0.365
glycan array binding signal (z-score) [36]: -0.472
glycan array binding signal (z-score) [37]: -0.503
glycan array binding signal (z-score) [38]: -0.628
glycan array binding signal (z-score) [39]: -0.211
glycan array binding signal (z-score) (Neu5Ac(a2-6)GalNAc): -0.508
glycan array binding signal (z-score) [40]: 4.69
glycan array binding signal (z-score) [41]: -0.421
glycan array binding signal (z-score) [42]: -0.449
glycan array binding signal (z-score) (Neu5Gc(a2-6)GalNAc): -0.377
